Results: the supplement of paper PMC10981050
“And” between values parts separate entries of the source, which are not always exact repeats. Identical values can stand only once. Counter-ions that a name gives are not always drawn.

Assays:
Test in all cases: cell viability relative to vehicle control; higher = less cytotoxic
Details in all cases: 10 µM
K562 = tested on: K562
In short: (§1)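 Each screen used CRISPR-edited mutant and wild-type clones from four leukaemia lines. Compounds were acoustically dispensed at a single 10 µM dose, and CellTiter-Glo luminescence was read after 48 h with the supernatant first removed. Viability was analysed in Genedata Screener and given as percent of the on-plate vehicle control.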

MARIMO = tested on: MARIMO
In short: as §1

MOLM14 = tested on: MOLM14
In short: as §1

OCI-AML2 = tested on: OCI-AML2
In short: as §1

Row | SMILES | cell viability (K562; SRSF2 genotype: SRSF2 P95H/wt) | cell viability (K562; SRSF2 genotype: SRSF2 wt/wt) [%] | cell viability (MARIMO; SRSF2 genotype: SRSF2 P95H/wt) [%] | cell viability (MARIMO; SRSF2 genotype: SRSF2 wt/wt) [%] | cell viability (MOLM14; SRSF2 genotype: SRSF2 P95H/wt) [%] | cell viability (MOLM14; SRSF2 genotype: SRSF2 wt/wt) [%] | cell viability (OCI-AML2; SRSF2 genotype: P95H/wt) [%] | cell viability (OCI-AML2; SRSF2 genotype: wt/wt) [%]
1 | COc1ccc2[nH]cc(/C=C3\C(=O)Nc4ccc(NC(=O)CCN5CCCCC5)cc43)c2c1 | 7.59% and 11% | 8.26 | 37.9 | 33.6 | 0.75 | 0.77 | 0.4 | 0.72
2 | Oc1ccc(Nc2nc(-c3ccc(Cl)cc3)cs2)cc1 | 49.4% and 65.5% | 66.4 | 38.8 | 36.5 | 40.9 | 39.6 | 42.1 | 42.1
3 | COCCOc1nc(-c2ccc(Cl)c(Cl)c2)n(-c2ccc(NC(=O)CCl)cc2)n1 [MI-2 (MALT1 inhibitor)] | 16% and 8.54% | 6.61 | 0.5 | 0.7 | 0.48 | 0.53 | 0.42 | 0.46
4 | CC(C)(C)NC[C@H](O)COc1nsnc1N1CCOCC1 [Timolol Maleate] | 98.8% and 98.3% | 97.4 | 101 | 106 | 99.3 | 103 | 103 | 109
5 | OCCn1cc(-c2ccc3c(c2)CC/C3=N\O)c(-c2ccncc2)n1 | 110% | 111 | 85 | 73 | 89.8 | 94 | 94.4 | 80.8
6 | CCN1CCN(Cc2ccc(Nc3ncc(F)c(-c4cc(F)c5nc(C)n(C(C)C)c5c4)n3)nc2)CC1 | 1.86% and 0.59% | 0.69 | 0.46 | 0.64 | 0.3 | 0.31 | 0.29 | 0.39
7 | N#CC[C@H](C1CCCC1)n1cc(-c2ncnc3[nH]ccc23)cn1 [S-Ruxolitinib] | 108% and 98.5% | 113 | 101 | 104 | 75.5 | 89.4 | 83.4 | 77.2
8 | C[N+]1(C)[C@@H]2C[C@@H](OC(=O)C(O)(c3cccs3)c3cccs3)C[C@H]1[C@@H]1O[C@@H]12 [Tiotropium Bromide hydrate] | 106% and 108% | 98.9 | 102 | 107 | 105 | 104 | 98.9 | 104
9 | Cc1cc(NC(=O)Nc2ccc(N(C)C)cc2)c2cc(F)cc(F)c2n1 | 89.9% and 95.8% | 93.1 | 98.3 | 109 | 102 | 105 | 83.8 | 94.9
10 | O=c1c(N=Nc2nccs2)c(-c2ccccc2)[nH]n1-c1nc(-c2ccccc2)cs1 | 88.4% and 89.2% | 88.4 | 94.2 | 106 | 92.9 | 95.9 | 103 | 105
11 | CCC(=O)NCC[C@@H]1CCc2ccc3c(c21)CCO3 [Ramelteon] | 105% and 104% | 97.6 | 91.7 | 101 | 107 | 98.8 | 93.7 | 99.4
12 | Nc1ccc(/C=C/C(=O)NCc2cc3cc(-c4ccc(C(=O)N5CCC(F)(F)CC5)cc4)cc(-c4ccc(F)cc4)c3o2)cn1 | 19.8% and 14.3% | 19.1 | 10 | 13.1 | 4.36 | 1.09 | 4.54 | 4.59
13 | CC1OC(OC2CCC3(C)C(CCC4(C)C3C=CC3=C5CC(C)(C)CCC5(CO)C(O)CC34C)C2(C)CO)C(O)C(OC2OC(CO)C(O)C(O)C2O)C1O (stereo unspecified) [Saikosaponin B2] | 93.5% and 88.7% | 86.8 | 91.5 | 106 | 96.3 | 95.1 | 93.9 | 100
14 | CC(=O)c1ccccc1O [2'-Hydroxyacetophenone] | 101% and 100% | 99.4 | 99.1 | 96.6 | 105 | 101 | 102 | 105
15 | Cc1ncc(CO)c(CO)c1O [Metadoxine] | 99.4% and 100% | 104 | 98.1 | 103 | 101 | 103 | 101 | 114
16 | CN1CCC(=C2c3ccccc3C=Cc3ccccc32)CC1 [Cyproheptadine hydrochloride (Periactin)] | 90.8% and 86.3% | 83 | 77.3 | 89 | 72.5 | 91.5 | 81.1 | 85
17 | CCOC(=O)c1ccc(C#Cc2ccc3c(c2)C(C)(C)CCS3)nc1 [Tazarotene (Avage)] | 81% and 84.7% | 78.1 | 46.6 | 40.8 | 76.2 | 88.1 | 14.1 | 27.8
